We go through 95 compounds from PubChem BioAssay AID2796 (The Scripps Research Institute Molecular Screening Center, 2010).

Out of some 320,000 compounds screened, about 8,000 (2.5%) were called active. Rule as the data show it: active = activation above about 47%; inactive = the rest. The entries come from a sample that favours actives as a whole.

Aryl hydrocarbon receptor (Homo sapiens), sequence (P35869 whole entry, looked up): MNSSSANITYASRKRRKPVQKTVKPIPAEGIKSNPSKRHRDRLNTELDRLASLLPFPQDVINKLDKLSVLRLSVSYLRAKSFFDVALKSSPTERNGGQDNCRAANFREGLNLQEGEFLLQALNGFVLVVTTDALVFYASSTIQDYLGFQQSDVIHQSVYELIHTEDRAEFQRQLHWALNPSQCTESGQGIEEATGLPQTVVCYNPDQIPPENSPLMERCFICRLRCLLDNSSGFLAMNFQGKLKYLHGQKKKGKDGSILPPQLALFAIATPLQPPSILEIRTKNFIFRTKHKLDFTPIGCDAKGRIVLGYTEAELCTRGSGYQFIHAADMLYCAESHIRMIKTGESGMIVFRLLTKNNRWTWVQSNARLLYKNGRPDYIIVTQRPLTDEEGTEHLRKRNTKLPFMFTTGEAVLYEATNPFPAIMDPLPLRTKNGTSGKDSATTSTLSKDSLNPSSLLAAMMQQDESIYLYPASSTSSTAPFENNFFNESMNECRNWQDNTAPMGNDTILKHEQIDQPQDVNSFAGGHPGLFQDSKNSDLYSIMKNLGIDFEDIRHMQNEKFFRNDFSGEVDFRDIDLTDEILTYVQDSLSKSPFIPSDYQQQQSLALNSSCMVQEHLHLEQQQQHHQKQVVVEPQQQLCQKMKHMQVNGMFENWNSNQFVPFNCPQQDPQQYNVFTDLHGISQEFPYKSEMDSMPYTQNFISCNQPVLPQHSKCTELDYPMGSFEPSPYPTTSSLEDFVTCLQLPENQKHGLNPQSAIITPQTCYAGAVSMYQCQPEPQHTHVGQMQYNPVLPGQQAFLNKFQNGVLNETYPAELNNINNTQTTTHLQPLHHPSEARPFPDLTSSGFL

This test addresses Aryl hydrocarbon receptor (Homo sapiens) (UniProt P35869). As to the kind of experiment: AHR activators, primary screen, cell-based, luminescence, luciferase reporter, human (AID 2796).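 Also: 0% = vehicle wells and 100% = reference agonist.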 Particulars: AHR-responsive luciferase reporter cells, at 5 µM, hits give high values. Background: A reporter such as luciferase makes a cellular process visible.
As for `Cc1ncoc1C(=O)NCCC(c1ccccc1)c1ccccc1`, the activation was 2.07% (inactive).
The result for `Cc1cc(Br)ccc1NC(=O)c1cnc(N2CCN(c3ccccn3)CC2)c2ccccc12` reads 20.2% (inactive).
For the compound `Cc1ccc(C(=O)N/C(=C\c2cn(S(=O)(=O)N(C)C)c3ccccc23)C(=O)N2CCCC2)cc1`, the activation is 0.25% (inactive).
Then `O=C(CNC(=O)c1ccc2ccccc2c1)Nc1ncccc1O`, with 10.7% (inactive); and `N=c1oc2ccccc2cc1C(=O)NCc1ccccc1`, with -3.55% (inactive); and `O=C(OCC(=O)N1CCN(C(=O)c2ccco2)CC1)c1cccc(O)c1`, with 4.27% (inactive).
On to `CCOC(=O)c1nc(-c2ccc3c(c2)OCO3)[nH]c1C`, for which the activation is 102% (active).
Consider `O=C(Cn1nnc(N2CCCCC2)n1)c1ccc(Cl)c(Cl)c1`, for which the activation is -3.18% (inactive).
Then `NS(=O)(=O)c1cccc(NC(=O)CN2CCCc3ccccc32)c1`, with 3.96% (inactive); and `Cc1c(CN2CC[C@@H](N3CCN(c4ccccn4)CC3)[C@H](O)C2)[nH]c2ccc(F)cc12`, with 2.27% (inactive); and `CCC(c1nnnn1C1CCCC1)N(Cc1cccs1)Cc1cc2cccc(C)c2[nH]c1=O` (stereo not given), with 54.6% (active).
The result for `CC(NC(=O)COC(=O)Cn1cc(C(F)(F)F)ccc1=O)c1ccccc1` (stereo not given) reads -0.22% (inactive); that for `COc1ccc(CN2CCN(Cc3cn(C)nc3-c3ccccc3)CC2CCO)c(C)c1C` (stereo not given), 2.04% (inactive); that for `CC1=CC=CC2=N/C(=N\S(=O)(=O)c3ccc(F)cc3F)c3ccccc3CN12`, 68.7% (active).
Turning to `Cc1nnc(SCC(=O)NC(=O)NC2CCCC2)n1N`, the activation was 1.5% (inactive).
As to `c1ccc(-c2cc(-c3ccccc3)[nH]n2)cc1`, the activation was 65.1% (active).
The result for `COc1ccc(CCNC(=O)C(=O)NCC2CCNCC2)cc1OC` reads -0.68% (inactive).
Take `CC(C)n1cnc2c(Nc3cccc(Cl)c3)nc(N(CCO)CCCO)nc21`: the activation is 95.2% (active).
Turning to `O=C(OCC(=O)N1CCCCC1)c1ccc(OC(F)(F)F)cc1`, the activation was 0.31% (inactive).
On to `Cc1ccc(C(=O)Nc2nc3ccc(Cl)cc3s2)o1`, for which the activation was -2.1% (inactive).
Take `CC(=O)NC(CC(=O)Nc1ccc(S(=O)(=O)N2CCOCC2)cc1)c1ccccc1` (stereo not given): the activation is 0.88% (inactive).
As for `Cc1nc2ccccc2n1CC(=O)N/N=C/c1cccnc1`, the activation was 2.29% (inactive).
Take `CCN(CC)S(=O)(=O)c1ccc(Cl)c(C(=O)NC(C)C(c2cccs2)N2CCCC2)c1` (stereo not given): the activation is 1.85% (inactive).
Regarding `CSc1ncccc1C(=O)Nc1nc2ccc(F)cc2s1`, the activation is 79.2% (active).
Regarding `Cn1nc(-c2ccc(Cl)cc2)c2cc(C(=O)NCc3ccco3)sc21`, the activation was 79.7% (active).
The result for `COc1ccc(N2CCN(C(=O)c3ccc(N4CCCCS4(=O)=O)cc3)CC2)cc1` reads 1.84% (inactive).
Then `CC12CCC(C(=O)N3CCN(c4ncccn4)CC3)(c3nc4ccccc4nc31)C2(C)C` (stereo not given), with 16.9% (inactive); and `Cc1ccc2nc(/C(C#N)=C\c3ccc(OC(=O)c4cccs4)cc3)[nH]c2c1`, with 80.8% (active); and `C=CCn1c(=NC(=O)c2ccc(S(=O)(=O)N3CCCC3)cc2)sc2cc(NC(C)=O)ccc21`, with 1.47% (inactive).
The result for `Cc1nc2ccccc2nc(=O)c1NNc1ccc([N+](=O)[O-])cc1` reads 47.2% (active).
Turning to `C[C@H](NC(=O)C1CCN(S(=O)(=O)c2ccccc2)CC1)C(=O)NCc1ccccc1`, the activation was 1.44% (inactive).
Then `Brc1ccc(-c2nnc(-c3ccccc3)o2)o1`, with 70.7% (active).
`CNC(=S)N1N=C(c2ccccc2)CC1c1ccc(Br)cc1` (stereo not given): the activation was 1.39% (inactive).
The result for `COc1ccc(OC)c(S(=O)(=O)N2CCCC(C(=O)N3CCC(C(N)=O)CC3)C2)c1` (stereo not given) reads -1.65% (inactive); that for `COC(=O)c1ccc(/C=C/c2c(-c3ccc(OC)cc3)sc3ccccc23)cc1`, 51.7% (active).
With `Cc1nn2c3cc(N4CCOCC4)ccc3nc2c2ccccc12`, the activation is 144% (active).
Then `Cc1c(CN2CCC(n3nccc3NC(=O)CCc3ccccc3)CC2)cnn1C`, with 1.39% (inactive); and `COc1ccccc1C(=O)N(Cc1ccc(C)o1)C1CCS(=O)(=O)C1` (stereo not given), with -1.67% (inactive).
For the compound `Cn1c(=NC(=O)c2cnccn2)sc2ccccc21`, the activation was 13.9% (inactive).
The result for `Cn1c(=NC(=O)C2CC2)sc2cc(F)cc(F)c21` reads 69.9% (active); that for `CCOc1ccc(N(CC)S(=O)(=O)c2cccc3nsnc23)cc1`, 5.33% (inactive).
Take `CCOC(=O)c1ccc(NC(=O)c2ccc(NC(=O)C3CCCO3)cc2)cc1` (stereo not given): the activation was 3.91% (inactive).
With `CC(C)(C)C(=O)OCc1nc(-c2ccc(O)c(O)c2)cs1`, the activation is 4.13% (inactive).
With `C(=N/Nc1cc(N2CCOCC2)nc(N2CCOCC2)n1)/c1ccccc1`, the activation was -0.44% (inactive).
The result for `CC(=O)C1=C(O)C(=O)N(c2ccc(Br)cc2)C1c1ccc([N+](=O)[O-])cc1` (stereo not given) reads 62.3% (active); that for `Cc1ccc(C(=O)OC2=CC(=O)CC(C)(C)C2)cc1`, 3.37% (inactive); that for `COC(=O)c1sccc1NC(=O)COc1ccc(Cl)cc1`, 3.07% (inactive).
Then `O=C(NNC(=O)c1ccc(Cl)nc1)c1ccc(Br)cc1`, with -2.45% (inactive).
Take `CC1(C)C2CCC13CS(=O)(=O)NC3C2` (stereo not given): the activation is 1.31% (inactive).
For `C/C(=N\Nc1nc(N2CCOCC2)nc(N2CCOCC2)n1)c1ccc([N+](=O)[O-])cc1`, the activation was 0.4% (inactive).
Take `O=C(CN1C(=O)NC2(CCCCCC2)C1=O)Nc1ccc([N+](=O)[O-])cc1`: the activation is -2.64% (inactive).
The result for `CC(OC(=O)CCCc1c[nH]c2ccccc12)C(=O)Nc1ccc(S(N)(=O)=O)cc1` (stereo not given) reads 0.81% (inactive); that for `CC(C)(C)OC(=O)C[C@@H]1C/C=C\C[C@@H](CC(=O)NCCO)C(=O)N[C@H](Cc2c[nH]c3ccccc23)COC1=O`, 0.32% (inactive); that for `Cc1cc(=O)oc2cc(OCC(=O)Nc3nnc(C4CC4)s3)ccc12`, 9.3% (inactive).
The result for `CC(C)CNC(=O)COC(=O)c1ccccc1OCC(=O)Nc1ccc(Br)cc1` reads -3.8% (inactive).
Then `COC(=O)c1ccc(CNC(=O)c2ccc(S(=O)(=O)N3CCCCCC3)cc2)cc1`, with -0.2% (inactive); and `CCCCNC(=O)CSc1nc2n[nH]c(C)c2c(=N)n1-c1cccc(Cl)c1C`, with 13.7% (inactive); and `CCCCn1nc(C(=O)Nc2ccc(S(=O)(=O)Nc3ncccn3)cc2)c2ccccc2c1=O`, with 2.56% (inactive).
As to `COCC1CCCN(Cc2cn[nH]c2-c2cc3ccccc3o2)C1` (stereo not given), the activation is 4.44% (inactive).
Then `O=C(CCc1ccccc1)Nc1ncc([N+](=O)[O-])s1`, with 6.21% (inactive).
For the compound `Cc1cccc(C)c1NC(=O)CNC(=O)c1c(C)nn(-c2ccccc2)c1C`, the activation was 0.83% (inactive).
Then `COc1ccc(CNC(=O)CNC(=O)c2sc3ccccc3c2Cl)cc1OC`, with -3.5% (inactive); and `CCC(=O)Nc1ccc2nn(-c3ccc(F)cc3)nc2c1`, with 31.9% (inactive); and `COc1ccc(NC(=O)c2ccco2)cc1NC(=O)c1ccc(C#N)cc1F`, with 96.2% (active).
In the case of `COc1ccc(-c2nn(-c3ccccc3)cc2/C=N/Nc2ccccn2)cc1OC`, the activation is 30.3% (inactive).
The result for `CCC(C)Sc1nc(C)nc2c1c(=O)n(C)c(=O)n2C` (stereo not given) reads 54% (active).
`O=C(CCNC(=O)c1ccccc1Cl)NN=Cc1ccco1`: the activation is -0.2% (inactive).
For `FC(F)(F)c1cc(C(F)(F)F)c2ccc(N3CCN(c4ccccc4)CC3)nc2n1`, the activation was 3.17% (inactive).
For `O=c1c2c(nc3cc(-c4cccc(Cl)c4)[nH]n13)CCCC2`, the activation was 5.09% (inactive).
For `O=C(CSc1n[nH]c(-c2cccnc2)n1)Nc1ccnc2ccccc12`, the activation was 8.3% (inactive).
As for `O=C1COc2ccc(C(=O)COC(=O)c3ccccc3Cl)cc2N1`, the activation was -0.97% (inactive).
On to `CC(=O)Oc1cccc(C(=O)Nc2ccccc2NC(=O)c2cccc(OC(C)=O)c2)c1`, for which the activation is 2.51% (inactive).
Then `Cc1ccc2nc(C)cc(N/N=C/c3ccc(F)cc3)c2c1`, with 10.9% (inactive); and `COc1cc2ccccc2cc1C(=O)Nc1nc(C)c(C(C)=O)s1`, with 6.6% (inactive).
For `Cc1cc(NC(=O)CCC(=O)N(CC(=O)NCC2CCCO2)c2ccccc2)no1` (stereo not given), the activation was -0.82% (inactive).
On to `S=c1[nH]nc(-c2ccncc2)n1/N=C/c1ccccc1Cl`, for which the activation is 4.63% (inactive).
Regarding `[O-][N+]12CCCCC1CCCC2CO` (stereo not given), the activation is -0.51% (inactive).
The result for `C[C@H](CO)N1C[C@H](C)[C@H](CN(C)C(=O)Nc2ccc(C(F)(F)F)cc2)Oc2c(NC(=O)c3ccncc3)cccc2C1=O` reads 5.42% (inactive); that for `CC(C)N(C(=O)CSc1nnc(NC2CC2)s1)c1ccccc1`, 7.53% (inactive); that for `COc1ccc(C(=O)NC(=S)Nc2ccc(Cl)cn2)cc1OC`, 5.66% (inactive).
As for `Cc1cs/c(=N\N=C\c2ccc(O)cc2)n1Cc1ccco1`, the activation is 59.4% (active).
`Cc1cccc(Nc2nc(NCCO)nc(N3CCCC3)n2)c1`: the activation was 19.5% (inactive).
Consider `O=C(Nc1ccccc1)c1ccc(NC(=O)c2cccs2)cc1`, for which the activation is -3.44% (inactive).
Then `Cc1ccc(NC(=O)c2cc([N+](=O)[O-])ccc2Cl)c(O)c1`, with 49% (active); and `Cc1cc(C)nc(N/N=C/c2c(C)oc3ccccc23)n1`, with 11.9% (inactive).
Then `COCCNC(=O)CSc1nc2c(n1-c1ccccc1)CCCC2`, with -0.48% (inactive); and `O=C(O)CCCCCNc1ncnc2ccc(Br)cc12`, with 4.84% (inactive); and `CCCCC[C@@H]1C=C(C(=O)O)[C@H](c2ccc(C#N)cc2)N1S(=O)(=O)c1ccc(C)cc1`, with -1.14% (inactive).
The result for `CCn1c2ccccc2c2cc(NC(=O)COC(=O)c3ccccc3Br)ccc21` reads 62.5% (active).
Regarding `Cc1ccc2c(CC(=O)NCc3cccs3)coc2c1`, the activation was 8.24% (inactive).
For `Cn1cc(CCC(=O)NC2CC2)c2ccccc21`, the activation was 27.1% (inactive).
On to `Cc1ccc(Cl)cc1NC(=O)C1CCCN(c2cnccn2)C1` (stereo not given), for which the activation was 80% (active).
As to `C=CCn1c(C)cc(C2=NNC(=NCC)SC2)c1C`, the activation was -11% (inactive).
As for `O=[N+]([O-])c1ccc(Oc2ccc(F)cc2Br)c2ccncc12`, the activation was 15.1% (inactive).
Then `Cn1c(=O)n(C)c2cc(/C=N/NC(=O)c3cccc(Br)c3)ccc21`, with 31.6% (inactive).
